Rows were chosen to be rich in hits. Some 3.5% of all compounds tested hit in one or more screens of this group.
TEAD-YAP block = TEAD-YAP interaction inhibition. HEK-TIYL cells, TEAD-Gal4/YAP UAS-luciferase luminescence. inhibition, % at 9.12 µM. 640,000 tested, 1.4% active; in the data active means inhibition above about 32%
MITF inh = blocks human microphthalmia-associated transcription factor | AlphaScreen MITF homodimerization, bead proximity signal | inhibition, % at 2.6 µM | 650,000 tested, 0.91% active; in the data active means inhibition above about 50%
FBW7 activator = activators of human E3 ligase FBW7; AlphaScreen FBW7–phospho-cyclin E peptide binding, activator screen; 650,000 tested, 0.13% active; Q969H0; normalized activity (activation), % at 26.1 µM; in the data active means normalized activity above about 1.9%;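 further: purified mutant Fbw7 with reduced substrate affinity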
GPR151 activ = activators of human GPR151. Q8TDV0. PathHunter beta-arrestin GPR151 cells, luminescence. activation, % at 11.2 µM. 650,000 tested, 1% active. AID 1508602; in the data active means activation above about 4.9%
A number is an active result; ! = not active in a repeat.

`CC1=NN(c2nc(-c3ccccc3)cs2)C(=O)C1C(c1ccccc1)C(C#N)C(N)=O` (stereo unspecified) gave TEAD-YAP block 76, MITF inh inactive, FBW7 activator inactive and GPR151 activ inactive.
O=CNc1ccccc1SSc1ccccc1NC=O was read as TEAD-YAP block inactive, MITF inh inactive, FBW7 activator inactive and GPR151 activ inactive.
For COCc1c(C(=O)N/N=C/c2ccc(Cl)cc2)nnn1-c1nonc1N the results were TEAD-YAP block inactive, MITF inh inactive, FBW7 activator inactive and GPR151 activ inactive.
C=CCN1C(=O)/C(=C\c2ccc([N+](=O)[O-])o2)SC1=S was read as TEAD-YAP block inactive, MITF inh inactive, FBW7 activator inactive and GPR151 activ inactive.
`CC(NC(=O)c1cc(Sc2ccccc2Cl)nc2ccccc12)c1ccccc1` (stereo unspecified) gave TEAD-YAP block inactive, MITF inh inactive, FBW7 activator inactive and GPR151 activ inactive.
Screening O=S(=O)(NC1c2cccc3cccc(c23)C1N1CCN(C(=S)Nc2ccccc2)CC1)c1ccc(Cl)cc1 (stereo unspecified) returned TEAD-YAP block inactive, MITF inh inactive, FBW7 activator 2.4 and GPR151 activ inactive.
Screening CCc1ccc(-c2cn3ccc(C)cc3n2)cc1 returned TEAD-YAP block 96.4, MITF inh inactive, FBW7 activator inactive and GPR151 activ inactive.
CN(Cc1c(F)cccc1Cl)C(=O)CCl was read as TEAD-YAP block 42, MITF inh inactive, FBW7 activator inactive and GPR151 activ inactive.
`NS(=O)(=O)c1ccc(N2CCN(S(=O)(=O)c3cccs3)CC2)c([N+](=O)[O-])c1` gave TEAD-YAP block 34, MITF inh inactive, FBW7 activator inactive and GPR151 activ inactive.
CC1=C(C(=O)Nc2cccc(C)c2C)C(c2ccc(Br)cc2)NC(=O)N1 (stereo unspecified) was read as TEAD-YAP block inactive, MITF inh inactive, FBW7 activator inactive and GPR151 activ inactive.
`c1ccc2c(OCCN3CCCCC3)cccc2c1` gave TEAD-YAP block inactive, MITF inh inactive, FBW7 activator inactive and GPR151 activ inactive.
`COc1ccccc1NC(=O)c1cnc(N2CCN(c3ncccn3)CC2)c2ccccc12` gave TEAD-YAP block 60, MITF inh inactive, FBW7 activator inactive and GPR151 activ inactive.
For COc1ccc(-n2ncc3c(N4CCCCCC4)ncnc32)cc1 the results were TEAD-YAP block 97, MITF inh inactive, FBW7 activator inactive and GPR151 activ inactive.
CCOc1ccccc1C(=O)Nc1ccc(S(=O)(=O)NCC2CCCO2)cc1 (stereo unspecified) was read as TEAD-YAP block inactive, MITF inh inactive, FBW7 activator inactive and GPR151 activ inactive.
Screening CCOC(=O)c1sc2nc(C)n(CC(=O)NCCC3=CCCCC3)c(=O)c2c1C returned TEAD-YAP block inactive, MITF inh inactive, FBW7 activator inactive and GPR151 activ inactive.
Screening N/C(=N\OC(=O)c1ccccc1F)c1ccccn1 returned TEAD-YAP block 82, MITF inh inactive, FBW7 activator inactive and GPR151 activ inactive.
`Cc1cccc(NC(=O)c2c(C)c(-c3ccccc3)nc3ccccc23)c1C` gave TEAD-YAP block inactive, MITF inh inactive, FBW7 activator inactive and GPR151 activ inactive.
Screening Cc1ccccc1NC(=O)c1c(Cl)nc(Cl)c(Cl)c1Cl returned TEAD-YAP block 64, MITF inh inactive, FBW7 activator inactive and GPR151 activ inactive.
Screening Cc1ccc(NC(=S)N(Cc2ccccc2)Cc2cccs2)cc1C returned TEAD-YAP block 57, MITF inh inactive, FBW7 activator inactive and GPR151 activ inactive.
For N/C(=N\OC(=O)c1cccc(Cl)c1)c1ccccn1 the results were TEAD-YAP block 49, MITF inh inactive, FBW7 activator inactive and GPR151 activ inactive.
For FC(F)(F)Oc1ccc(-c2cnc3c(NCc4ccncc4)nccn23)cc1 the results were TEAD-YAP block inactive, MITF inh inactive, FBW7 activator inactive and GPR151 activ inactive.
`CC1C/C(=C/c2ccccn2)C(=O)/C(=C/c2ccccn2)C1` (stereo unspecified) gave TEAD-YAP block 80, MITF inh inactive, FBW7 activator inactive and GPR151 activ inactive.
CCOc1ccccc1C(=O)Nc1cccc(C(F)(F)F)c1 was read as TEAD-YAP block inactive, MITF inh inactive, FBW7 activator inactive and GPR151 activ inactive.
`Cc1csc2nc(-c3ccc(NS(=O)(=O)c4cccnc4)cc3)cn12` gave TEAD-YAP block 36, MITF inh inactive, FBW7 activator inactive and GPR151 activ inactive.
For CCOC(=O)c1cnc2c(OC)cccc2c1NCCCOC the results were TEAD-YAP block inactive, MITF inh inactive, FBW7 activator inactive and GPR151 activ inactive.

Screens as filed in PubChem.
